Data as given in PubChem BioAssay (NCI).
Compounds without any hit were thinned out: in the full panel of roughly 83,000, 20% have a hit.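 Treatment: one concentration, 48 hours, 96-well format. Scoring: percent growth, with anything below 10 considered active.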 A number with no mark means an inactive call. Calls of active or inactive are those of the source.

Legend:
Test in all cases: NCI-60 one-dose screen, 48 h (100 = growth as untreated, 0 = no growth, -100 = all killed)
Details in all cases: 10 µM unless noted
DU-145 prostate = system: DU-145 prostate
K-562 leukemia = system: K-562 leukemia
MALME-3M melanoma = system: MALME-3M melanoma
MDA-MB-231 breast = system: MDA-MB-231 breast
RXF 393 renal = system: RXF 393 renal
SF-268 CNS = system: SF-268 CNS
SF-295 CNS = system: SF-295 CNS
SF-539 CNS = system: SF-539 CNS
UACC-257 melanoma = system: UACC-257 melanoma
M14 melanoma = system: M14 melanoma
HCT-15 colon = system: HCT-15 colon
HT29 colon = system: HT29 colon
SNB-75 CNS = system: SNB-75 CNS
SNB-19 CNS = system: SNB-19 CNS
U251 CNS = system: U251 CNS
PC-3 prostate = system: PC-3 prostate
SK-MEL-5 melanoma = system: SK-MEL-5 melanoma
UACC-62 melanoma = system: UACC-62 melanoma
LOX IMVI melanoma = system: LOX IMVI melanoma

| Structure (SMILES) | growth (DU-145 prostate) | growth (K-562 leukemia) | growth (MALME-3M melanoma) | growth (MDA-MB-231 breast) | growth (RXF 393 renal) | growth (SF-268 CNS) | growth (SF-295 CNS) | growth (SF-539 CNS) | growth (UACC-257 melanoma) | growth (M14 melanoma) | growth (HCT-15 colon) | growth (HT29 colon) | growth (SNB-75 CNS) | growth (SNB-19 CNS) | growth (U251 CNS) | growth (PC-3 prostate) | growth (SK-MEL-5 melanoma) | growth (UACC-62 melanoma) | growth (LOX IMVI melanoma) |
| --- | --- | --- | --- | --- | --- | --- | --- | --- | --- | --- | --- | --- | --- | --- | --- | --- | --- | --- | --- |
| CN(C)c1ccc(/C=C(\C#N)c2nc3ccccc3n2C)cc1 | 25.7% | 32% | 61.7% | 48.8% | 3.51% (active) | 52.6% | 13.1% | 11.6% | 43.9% | 34.4% | 28.5% | 13.7% | 7.56% (active) | 68.6% | 30.3% | 35.7% | 14.5% | 35% | 46.2% |
| O=C(Nc1ccc(Oc2ccc(Nc3nc4ccccc4s3)cc2)cc1)Nc1ccc(Cl)c(C(F)(F)F)c1 | 9.51% (active) | 6.86% (active) | 2.78% (active) | -65.5% (active) | 8.85% (active) | 18.5% | 5.6% (active) | 9.29% (active) | -11.6% (active) | -4.56% (active) | 8.45% (active) | -10.9% (active) | 16.7% | 22.5% | 2.67% (active) | 3.08% (active) | -84.8% (active) | 1.63% (active) | -88.3% (active) |
| CC[C@H](Nc1nc(N)nc(C2CC2)c1C#N)c1nc2cccc(NCc3ccc(C(=O)NO)cc3)c2c(=O)n1-c1ccccc1 | -29.3% (active) | -14% (active) | -2.35% (active) | 2.7% (active) | -15.2% (active) | 4.22% (active) | -26.9% (active) | -0.037% (active) | -2.7% (active) | -18.6% (active) | 19% | 13.4% | -2.59% (active) | 7.25% (active) | -4.25% (active) | 10.1% | -29.5% (active) | -19% (active) | -89.2% (active) |
| CCN(CC)CCCC(C)Nc1cnc(C(=O)Nc2cc(C)cc3cccnc23)cn1 (centres undefined) | 80.7% | 25.9% | 107% | 89.2% | 72.3% | 66.1% | 98.9% | 86.9% | 71.7% | 98.6% | 59.9% | 37.3% | 78.3% | 89.2% | 78.4% | 83.1% | 83.1% | 98.6% | 87% |
| COc1ccc(C2CC(c3cccc(Nc4ccnc5cc(Cl)ccc45)c3)=NN2c2ccccc2)cc1 (centres undefined) | 82.8% | 20.7% | 58.7% | 74.2% | 99% | 71.2% | 23% | 65.4% | 59.7% | 27% | 46.6% | 60.8% | 62.5% | 78.3% | 65.4% | 67.5% | 39.1% | 29.5% | 49% |
| CCOC(=O)c1ccccc1SC(C[N+](=O)[O-])c1ccccc1 (centres undefined) | 90.9% | 56.8% | 98% | 96.6% | 62.9% | 104% | 99.7% | 90% | 84.4% | 68.9% | 59.6% | 5.22% (active) | 85.1% | 95.2% | 81.8% | 78% | 84.3% | 97.8% | 30.9% |
| COc1ccc(NC(=O)/C=C/c2ccc(NC(=O)N3CCCC3)cc2)cn1 | 106% | 99.4% | 96.8% | 97.5% | 109% | 101% | 99.8% | 97% | 103% | 103% | 94.1% | 106% | 102% | 102% | 98.6% | 96.5% | 99.8% | 101% | 98.4% |
| Cc1[nH]nc2ccc3nc(-c4ccc5[nH]ncc5c4)c4c(c3c12)CCCC4 | 33.9% | 14.3% | 7.88% (active) | 42.6% | 9.13% (active) | 33.8% | 31.1% | 18.7% | 50.6% | 18.9% | 16.2% | 22.1% | 6.45% (active) | 35.8% | 26.4% | 26.5% | 10.4% | 10.1% | 29.6% |
| COc1c(-c2cc(-c3ccc(C)o3)[nH]c(=O)n2)c(O)cc2occc12 | 78.2% | 16.8% | 69.2% | 70.8% | 56.3% | 69.8% | 77.6% | 69.9% | 78.7% | 44.7% | 32.6% | 96% | 50% | 65.9% | 63.5% | 69.4% | 76.8% | 48.1% | 58.2% |
| O=C(/C=C/c1cccc([N+](=O)[O-])c1)c1ccc(Nc2nc(N3CCCCC3)nc(N3CCCCC3)n2)cc1 | 98.7% | 97.7% | 118% | 103% | 100% | 97.5% | 93.2% | 99.6% | 97.4% | 98% | 87.6% | 88.6% | 101% | 100% | 95.2% | 89.3% | 97.6% | 91% | 92.9% |
| FC1(F)CCN(Cc2c[nH]c3cc(Cl)ccc23)C[C@H]1CCc1ccccc1 | 65% | 31.4% | 77.1% | 68.9% | 64.3% | 72.1% | 54.5% | 88.6% | 53.2% | 60% | 51% | 26.6% | 40.8% | 68% | 44.5% | 53.3% | 62.7% | 59.9% | 46.9% |
| COc1cc2nccc(Oc3ccc(NC(=O)C4(C(=O)Nc5c(F)cc(F)cc5F)CC4)cc3)c2cc1Oc1ccc(N)cn1 | 80.7% | 7.69% (active) | 59% | 65.9% | 65.8% | 55.5% | 30.6% | 21.2% | 53.8% | 56.9% | 45.5% | 34.8% | 21.7% | 78.7% | 67.3% | 51.5% | 29% | 24.4% | 49.4% |
| CN1CCN(Cc2ccc(NC(=O)c3cncc(C#Cc4ccc(N)nc4)c3)cc2C(F)(F)F)CC1 | 21.4% | 1.27% (active) | -70.3% (active) | -46.3% (active) | -6.03% (active) | 15.8% | 11.5% | -39.8% (active) | 11.8% | -37% (active) | 7.71% (active) | 3.36% (active) | 4.55% (active) | 37.2% | 14.9% | 15.6% | -5.69% (active) | -5.85% (active) | -25.8% (active) |
| CCN(CC)CCCC(C)Nc1cnc(C(=O)Nc2cccc3ccc(OC)nc23)cn1 (centres undefined) | 78.8% | -57.1% (active) | -69.8% (active) | 71.8% | 46% | 63% | 101% | 0.457% (active) | -39% (active) | -75.6% (active) | -25.6% (active) | -47.2% (active) | 75.9% | 94.9% | 56.1% | 69.5% | 5.4% (active) | -57.8% (active) | -89.9% (active) |
| COc1cccc2nc(Nc3cccc(NC(=O)c4ccc(N5CCN(C)CC5)c(C(F)(F)F)c4)c3)ccc12 | 29.4% | -49.1% (active) | -10.5% (active) | 29.5% | -2.23% (active) | 35.5% | -0.464% (active) | -27.9% (active) | -21.9% (active) | 10.1% | -10.4% (active) | -67.7% (active) | -7.68% (active) | 48.4% | -24.6% (active) | 22% | 48.8% | -38.4% (active) | -96.7% (active) |
| CN1CCN(Cc2ccc(NC(=O)c3ccc(C#N)c(C#Cc4cnc(N)c5ncccc45)c3)cc2C(F)(F)F)CC1 | 28.8% | -5.03% (active) | -52% (active) | -2.17% (active) | 41.9% | 94.1% | 103% | 54.5% | -20.1% (active) | 3.5% (active) | 1.93% (active) | 4.28% (active) | 112% | 115% | 55.6% | 81.1% | 87% | 58.8% | 82.5% |
